Screening results: PubChem BioAssay, National Center for Advancing Translational Sciences (NCATS)
Only some compounds are listed: those with a hit (about 7.9% of all), similar ones and a draw of the others.
KB-V1 cytotox: KB-V1 MDR subline cytotoxicity | Potency, µM (doses to about 46.1 µM), most hits filed as cytotoxic | actives 3.4% (n = 400,000) | KB-V1 MDR cells viability, CellTiter-Glo, 72 h; note: % is set by controls: 0 for no effect and ±100 for the full control effect; nearly all actives have a fitted effect of over 60% in size
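qHTS viability screen in drug-selected KB-V1 MDR cells: 72 h compound treatment at 37 degrees C, ATP luminescence end point.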
SW480 rerep: inducers of DNA re-replication in SW480 colon cancer cells; SW480 DNA re-replication, Hoechst DNA content imaging, 48 h; Potency, µM (titrated, usually from 46.1 µM), without a hit: top-dose re-replication activation, hits mostly activators; actives 1.8% (n = 340,000); AID 624297; note: % of control where 0% means no effect; nearly all actives have a fitted effect of over 55% in size
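Quantitative HTS format with DMSO vehicle controls; 48 hr drug incubation at 37 C, then 40 min Hoechst staining and scanning imager measurement at 405 nm excitation.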
KB-3-1 tox: KB-3-1 parental cell cytotoxicity. KB-3-1 viability, CellTiter-Glo ATP luminescence, 72 h. Potency, µM (top dose mostly 46.1 µM), most hits filed as cytotoxic. actives 1.4% (n = 400,000). AID 1347075; note: % is set by controls: 0 for no effect and ±100 for the full control effect; nearly all actives have a fitted effect of over 60% in size
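Using CellTiter-Glo luminescence, growth of non-resistant KB-3-1 adenocarcinoma cells is assessed 72 h after pin-tool compound addition at 37 °C. Normalized responses across the concentration series yield fitted curves.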
MCF10A rerep: inducers of DNA re-replication in MCF 10A breast cells; MCF 10A DNA re-replication, Hoechst nuclear intensity, 48 h; Potency, µM (doses to about 46.1 µM), without a hit: at the top dose activity, positive = re-replication, usual class: activators; actives 2.9% (n = 350,000); note: % of control where 0% means no effect; nearly all actives have a fitted effect of over 50% in size
HT1080 IDH1KD tx: toxicity to HT-1080 IDH1 knockdown cells (counter line); HT-1080 IDH1 knockdown viability, ATP luminescence, 48 h; Potency, µM (series often up to 46.1 µM), without a hit: at the top dose activity, negative = toxicity, actives largely listed as cytotoxic; actives 2% (n = 360,000);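 note: 0% = DMSO wells and -100% = cell-free medium wells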
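HT-1080-IDH1KD cells (IDH1 knocked down), 750/well in RPMI with 5% FBS, treated with compound 48 h at 37 degrees C. Viability by CellTiter-Glo luminescence, normalised to DMSO and no-cell wells; concentration-response curves classed.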
HT1080-NT tox: kills 2HG-producing HT-1080-NT fibrosarcoma cells. HT-1080-NT fibrosarcoma viability, CellTiter-Glo ATP luminescence, 48 h. Potency, µM (top dose mostly 46.1 µM), for the others: at the highest dose activity, negative = less viability, most hits filed as cytotoxic. actives 1.6% (n = 360,000);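 note: NT is the 2HG producing partner of a matched IDH1 knockdown line; 0% = DMSO-treated cells and -100% = media-only wells without cells; nearly all actives have a fitted effect of over 55% in size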
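Luminescent CellTiter-Glo readout after 48 hours of compound exposure at 37 degrees C defined viability of HT-1080-NT cells. Activity was normalized to DMSO wells and cell-free media wells; concentration-response curves were fitted and assigned curve classes.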
Starred values were filed as active, the others as inactive; i = inactive; ? = inconclusive; . = no result given; ! = not active in a repeat; [ ] = remark or other dose. Calls come from the whole dose curve; as a rule, active = well fitted curve in the direction sought with a large enough effect; inconclusive = small, poorly fitted or top-dose-only effect, or another doubt; inactive = no such curve, though single readings can be large; an effect the other way counts as inactive or inconclusive. Potency is the fitted concentration of half-maximal effect.

SMILES | KB-V1 cytotox | SW480 rerep | KB-3-1 tox | MCF10A rerep | HT1080 IDH1KD tx | HT1080-NT tox
CN1C(=O)[C@H]2[C@@H](/C=C/c3ccccc3)N3C(=O)CN(Cc4ccc(-c5ccccc5)cc4)C(=O)[C@@]3(Cc3ccccc3)[C@H]2C1=O | i | -2.7% | i | 8.7% | -6.5% | -1.5%
CCCOc1ccc(NC(=O)CC2C(=O)N(CC)C(=S)N2CCNC(C)=O)cc1 (stereo unspecified) | i | 23.6% | i | ? | 6.0% | 9.0%
Cc1ccccc1NC(=O)c1ccc(CN2CCC(Cc3ccccc3)CC2)cc1 | 14.6µM* | ? | ? | ? | ? | 23.1µM*
CC1(C)C(C=C(Cl)Cl)C1C(=O)N(Cc1ccccc1Cl)C1CCS(=O)(=O)C1 (stereo unspecified) | 14.6µM* | 0.5% | i | 9.1% | -3.1% | -1.0%
Cc1ccc(NC(=O)Cn2c(=O)ccc3cc(S(=O)(=O)N4CCC(C)CC4)ccc32)cc1C | ? | . | i | . | . | .
Cc1ccc(C(=O)COc2ccccc2N2C(=O)c3ccccc3C2=O)cc1 | i | 2.3% | i | -7.1% | 15.8% | -1.7%
O=C(c1cccnc1)N1CCc2ccccc2C1 | i | 13.6% | i | -5.8% | -15.2% | 3.9%
COCCCN=C1NN=C(c2cc(C)n(Cc3ccccc3Cl)c2C)CS1 | 1.46µM* | 0.651µM* | 1.3µM* | ? | 7.31µM* | 4.61µM*
COc1cccc2sc(NC(=O)c3ccc(Br)s3)nc12 | i | -10.4% | i | 22.6% | ? | ?
Fc1cccc2sc(Nc3nnc(-c4ccco4)o3)nc12 | 9.2µM* | ? | ? | 7.31µM* | -29.9% | -23.7%
CN(Cc1ccccc1N1CCCC1)C(=O)c1cc2cc(Cl)ccc2o1 | ? | -25.0% | ? | 14.6µM* | -0.7% | -0.2%[9.24 µM]
CCN(CC(=O)NCc1ccc(F)cc1)C(=O)/C=C/c1ccc(OC)c(S(=O)(=O)NC(C)C)c1 | i | 8.2µM* | 2.59µM* | 1.84µM* | ? | 4.11µM*
CCCCN(C(=O)CCCc1nc2ccccc2c(=O)[nH]1)c1c(N)n(CCCC)c(=O)[nH]c1=O | i | -0.6% | ? | -2.2% | 2.7% | 8.3%
Cc1ccc(CS(=O)(=O)c2cn(CC(=O)N(C)c3ccccc3)c3ccccc23)cc1 | i | . | i | . | . | .
Cc1cc(C(C)(C)C)cc(C)c1C[n+]1ccc2ccccc2c1 | i | 2.3% | 1.64µM* | ? | ? | ?
CCOC(=O)c1c(NC(=O)C(Sc2ccccc2)c2ccccc2)sc(C(=O)N(C)C)c1C (stereo unspecified) | 2.91µM* | ? | ? | ? | ? | -4.3%
CCc1ccccc1NC(=O)N1CC(C)Sc2ccccc21 (stereo unspecified) | i | . | i | . | . | .
COc1ccc(-c2nnc(SCc3cc(=O)c4cc(C)cc(C)c4[nH]3)n2C)cc1 | ? | . | 8.2µM* | . | . | .
C/C(=N\Nc1nc(C)cc(-c2ccccc2)n1)c1ccc(O)cc1 | ? | ? | i | -0.3% | -14.3% | 10.3µM*
COc1cccc(C(C(=O)NC2CCCC2)N2CCN(c3cc(C)nc4ccccc34)CC2)c1OC (stereo unspecified) | ? | . | i | . | -3.9% | -11.3%
CCOC(=O)N1CCN(C(=O)C[C@@H]2C[C@@]3(C(=O)OCC)CCCC=C3N(CCC3=CCCCC3)C2=O)CC1 | ? | . | i | . | ? | ?
CCOC(=O)c1cccc(NC(=O)C2CCN(S(=O)(=O)c3cccs3)CC2)c1 | 7.31µM* | 4.1% | ? | 16.2% | ? | ?
CCn1cc(C(=O)N2CCN(c3cccc(Cl)c3)CC2)c2cc(OC)c(OC)cc2c1=O | 20.6µM*! | ? | ? | ? | ? | ?
Fc1ccccc1CNCCC(Cc1ccccc1)c1ccc2c(c1)OCO2 (stereo unspecified) | ? | ? | ? | 29.1% | ? | 16.4µM*
O=[N+]([O-])c1ccccc1/C=N/N1CCN(c2ccccn2)CC1 | 14.6µM* | -3.2% | i | 28.3% | -1.1% | 1.3%
